# Laboratory results as given in the supplement of paper PMC10849652.
# The full data set covers some 8,800 targets. This sample favours those with a hit. About 0.5% of all pairs of compound and target were hits. Unmarked numbers belong to inactive results.
# Tests used:
# Test in all cases: log2 fold change, soluble protein after heating vs DMSO (PISA); higher = thermal stabilisation; K562 lysate, 10 uM; active = over 0.2 and 3.5 SD of the protein, either way, in both replicates (recomputed)
# erlotinib = compound: C#Cc1cccc(Nc2ncnc3cc(OCCOC)c(OCCOC)cc23)c1 [erlotinib]
# In short: (§1)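 The values are log-two fold changes in thermal stability compared with solvent controls and come from duplicates. They were obtained by TMTpro 16plex LC-MS/MS, with channel sums equalised, on the supernatant after 21,000xg for 90 min. That supernatant came from crude K562 extract at 1 mg/mL protein treated with 10 μM compound for 30 min, heated for 3 min across 48°C-58°C, pooled and brought to 0.5% NP-40 at 4°C.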
# [1] = compound: C/C(=N\NC(=O)C1=CC(=CC=C1)S(=O)(=O)N2CCOCC2)/C3=C(C=CC(=C3)Cl)O
# In short: as §1
# [2] = compound: C1=CC(=CC=C1C2=NC3=C(N2)C=C(C=C3)C(=O)N)OC4=CC=C(C=C4)Cl
# In short: as §1
# [3] = compound: C1=CC2=C(C=CC(=C2)/C=C\3/C(=O)NC(=NCC4=CC=CS4)S3)N=C1
# In short: as §1
# [4] = compound: C1=CC2=NC=CN=C2C=C1/C=C/3\C(=O)NC(=O)S3
# In short: as §1
# [5] = compound: C1=CC=C(C=C1)C2=NC(=C(N2)C3=CC=NC=C3)C4=CC(=C(C=C4)Cl)O
# In short: as §1
# [6] = compound: C1=CC=C2C(=C1)C3=NNC4=CC=CC(=C43)C2=O
# In short: as §1
# [7] = compound: C1CCN(C1)C(=O)NC2=CC=CC(=C2)NC3=NC=C(C(=N3)NCCC4=CN=CN4)Br
# In short: as §1
# [8] = compound: C1CN(CCC1(CC2=CC=C(C=C2)Cl)N)C3=NC=NC4=C3C=CN4
# In short: as §1
# IRAK-1-4 Inhibitor I = compound: C1COCCN1CCN2C3=CC=CC=C3N=C2NC(=O)C4=CC(=CC=C4)[N+](=O)[O-] [IRAK-1-4 Inhibitor I]
# In short: as §1
# ibrutinib = compound: C=CC(=O)N1CCC[C@@H](n2nc(-c3ccc(Oc4ccccc4)cc3)c3c(N)ncnc32)C1 [ibrutinib]
# In short: as §1
# [9] = compound: CC(=O)c1cnc2ccc(-c3cc(Cl)c(O)c(Cl)c3)nc2c1N[C@H]1CC[C@H](CN(C)C)CC1
# In short: as §1
# ralimetinib = compound: CC(C)(C)Cn1c(N)nc2ccc(-c3[nH]c(C(C)(C)C)nc3-c3ccc(F)cc3)nc21 [ralimetinib]
# In short: as §1
# [10] = compound: CC(C)(O)CC(=O)NCCn1ccc2ncnc(Nc3ccc(Oc4cccc(C(F)(F)F)c4)c(Cl)c3)c21
# In short: as §1
# [11] = compound: CC(C)C1=C2N=C(C=C(N2N=C1)NCC3=CC=CC=C3)NCCCCCCN
# In short: as §1
# [12] = compound: CC1=C(C(CC(=O)N1)C2=CC=C(C=C2)C(F)(F)F)C(=O)NC3=C(C=C4C(=C3)C=NN4)F
# In short: as §1
# [13] = compound: CC1=C(C2=C(C=C1)C(=O)C3=CC=CC=C3N2CCCN)C
# In short: as §1
# [14] = compound: CC1=C(C=C(C=C1)NC(=O)C2=CC(=CC=C2)C(C)(C)C#N)NC3=CC4=C(C=C3)N=CN(C4=O)C
# In short: as §1
# [15] = compound: CC1=C(C=C(C=C1)NC(=O)C2=CC(=CC=C2)N(C)C)NC(=O)C3=CC=C(C=C3)O
# In short: as §1
# [16] = compound: CC1=CC=C(C=C1)SC2=C3C=C(SC3=CN=C2)C(=O)N
# In short: as §1
# Chain of UniProt O95628 (O95628 whole entry, looked up): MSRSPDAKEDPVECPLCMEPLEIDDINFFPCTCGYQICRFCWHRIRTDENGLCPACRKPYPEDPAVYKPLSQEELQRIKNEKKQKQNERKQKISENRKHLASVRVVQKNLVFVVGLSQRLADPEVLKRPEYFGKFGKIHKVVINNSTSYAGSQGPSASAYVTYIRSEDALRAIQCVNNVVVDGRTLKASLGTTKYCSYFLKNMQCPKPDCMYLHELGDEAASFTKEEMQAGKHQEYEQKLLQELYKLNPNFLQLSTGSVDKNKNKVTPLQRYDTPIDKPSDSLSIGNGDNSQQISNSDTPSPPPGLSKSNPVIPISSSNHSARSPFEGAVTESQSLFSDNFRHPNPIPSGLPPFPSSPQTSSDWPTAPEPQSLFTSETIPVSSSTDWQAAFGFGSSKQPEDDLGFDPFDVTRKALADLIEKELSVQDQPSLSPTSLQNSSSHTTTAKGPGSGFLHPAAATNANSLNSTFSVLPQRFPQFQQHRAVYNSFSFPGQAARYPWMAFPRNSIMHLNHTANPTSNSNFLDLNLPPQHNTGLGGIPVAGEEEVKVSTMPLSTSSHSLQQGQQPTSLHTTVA
# Chain of UniProt Q9Y315 (Q9Y315 whole entry, looked up): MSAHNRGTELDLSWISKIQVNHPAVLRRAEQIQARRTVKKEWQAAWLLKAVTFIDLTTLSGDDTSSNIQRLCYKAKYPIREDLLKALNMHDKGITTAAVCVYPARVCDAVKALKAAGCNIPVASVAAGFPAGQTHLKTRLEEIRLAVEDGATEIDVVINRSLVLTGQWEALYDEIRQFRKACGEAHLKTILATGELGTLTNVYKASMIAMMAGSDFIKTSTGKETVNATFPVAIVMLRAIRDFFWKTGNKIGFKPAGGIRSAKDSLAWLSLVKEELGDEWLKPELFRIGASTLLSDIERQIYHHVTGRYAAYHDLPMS
# Chain of UniProt Q9UBM7 (Q9UBM7 whole entry, looked up): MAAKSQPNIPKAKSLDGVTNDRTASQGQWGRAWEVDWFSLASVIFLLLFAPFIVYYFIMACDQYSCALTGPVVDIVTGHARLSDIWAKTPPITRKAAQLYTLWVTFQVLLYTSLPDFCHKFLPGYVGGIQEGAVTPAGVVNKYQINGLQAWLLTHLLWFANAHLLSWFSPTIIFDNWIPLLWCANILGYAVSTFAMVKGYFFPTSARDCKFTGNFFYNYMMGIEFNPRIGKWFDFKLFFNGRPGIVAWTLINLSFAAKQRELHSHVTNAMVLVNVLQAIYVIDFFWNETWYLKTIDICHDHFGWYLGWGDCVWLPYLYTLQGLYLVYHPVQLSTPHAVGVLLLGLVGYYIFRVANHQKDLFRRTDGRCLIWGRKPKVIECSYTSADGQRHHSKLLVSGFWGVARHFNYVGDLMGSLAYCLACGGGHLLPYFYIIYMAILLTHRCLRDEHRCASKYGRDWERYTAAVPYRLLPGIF
# Chain of UniProt Q92466 (Q92466 whole entry, looked up): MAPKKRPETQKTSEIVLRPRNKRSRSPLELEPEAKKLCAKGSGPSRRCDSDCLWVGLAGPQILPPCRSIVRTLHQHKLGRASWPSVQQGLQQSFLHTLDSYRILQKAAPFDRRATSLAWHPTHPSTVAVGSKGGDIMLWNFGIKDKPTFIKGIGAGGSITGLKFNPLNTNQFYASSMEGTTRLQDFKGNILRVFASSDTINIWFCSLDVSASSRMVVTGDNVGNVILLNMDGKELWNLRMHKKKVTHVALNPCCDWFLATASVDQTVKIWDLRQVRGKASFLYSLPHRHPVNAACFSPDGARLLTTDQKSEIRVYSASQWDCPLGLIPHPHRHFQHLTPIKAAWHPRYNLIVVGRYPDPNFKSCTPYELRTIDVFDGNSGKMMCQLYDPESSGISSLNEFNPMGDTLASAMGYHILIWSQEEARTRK
# Chain of UniProt Q92564 (Q92564 whole entry, looked up): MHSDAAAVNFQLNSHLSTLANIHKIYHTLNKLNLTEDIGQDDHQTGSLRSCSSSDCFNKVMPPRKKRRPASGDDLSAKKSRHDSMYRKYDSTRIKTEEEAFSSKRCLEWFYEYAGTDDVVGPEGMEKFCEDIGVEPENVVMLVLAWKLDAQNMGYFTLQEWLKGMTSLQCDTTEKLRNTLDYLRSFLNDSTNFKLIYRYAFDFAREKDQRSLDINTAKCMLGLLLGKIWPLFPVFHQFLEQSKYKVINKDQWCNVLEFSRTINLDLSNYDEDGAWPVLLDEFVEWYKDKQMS
# Chain of UniProt Q7Z401 (Q7Z401 whole entry, looked up): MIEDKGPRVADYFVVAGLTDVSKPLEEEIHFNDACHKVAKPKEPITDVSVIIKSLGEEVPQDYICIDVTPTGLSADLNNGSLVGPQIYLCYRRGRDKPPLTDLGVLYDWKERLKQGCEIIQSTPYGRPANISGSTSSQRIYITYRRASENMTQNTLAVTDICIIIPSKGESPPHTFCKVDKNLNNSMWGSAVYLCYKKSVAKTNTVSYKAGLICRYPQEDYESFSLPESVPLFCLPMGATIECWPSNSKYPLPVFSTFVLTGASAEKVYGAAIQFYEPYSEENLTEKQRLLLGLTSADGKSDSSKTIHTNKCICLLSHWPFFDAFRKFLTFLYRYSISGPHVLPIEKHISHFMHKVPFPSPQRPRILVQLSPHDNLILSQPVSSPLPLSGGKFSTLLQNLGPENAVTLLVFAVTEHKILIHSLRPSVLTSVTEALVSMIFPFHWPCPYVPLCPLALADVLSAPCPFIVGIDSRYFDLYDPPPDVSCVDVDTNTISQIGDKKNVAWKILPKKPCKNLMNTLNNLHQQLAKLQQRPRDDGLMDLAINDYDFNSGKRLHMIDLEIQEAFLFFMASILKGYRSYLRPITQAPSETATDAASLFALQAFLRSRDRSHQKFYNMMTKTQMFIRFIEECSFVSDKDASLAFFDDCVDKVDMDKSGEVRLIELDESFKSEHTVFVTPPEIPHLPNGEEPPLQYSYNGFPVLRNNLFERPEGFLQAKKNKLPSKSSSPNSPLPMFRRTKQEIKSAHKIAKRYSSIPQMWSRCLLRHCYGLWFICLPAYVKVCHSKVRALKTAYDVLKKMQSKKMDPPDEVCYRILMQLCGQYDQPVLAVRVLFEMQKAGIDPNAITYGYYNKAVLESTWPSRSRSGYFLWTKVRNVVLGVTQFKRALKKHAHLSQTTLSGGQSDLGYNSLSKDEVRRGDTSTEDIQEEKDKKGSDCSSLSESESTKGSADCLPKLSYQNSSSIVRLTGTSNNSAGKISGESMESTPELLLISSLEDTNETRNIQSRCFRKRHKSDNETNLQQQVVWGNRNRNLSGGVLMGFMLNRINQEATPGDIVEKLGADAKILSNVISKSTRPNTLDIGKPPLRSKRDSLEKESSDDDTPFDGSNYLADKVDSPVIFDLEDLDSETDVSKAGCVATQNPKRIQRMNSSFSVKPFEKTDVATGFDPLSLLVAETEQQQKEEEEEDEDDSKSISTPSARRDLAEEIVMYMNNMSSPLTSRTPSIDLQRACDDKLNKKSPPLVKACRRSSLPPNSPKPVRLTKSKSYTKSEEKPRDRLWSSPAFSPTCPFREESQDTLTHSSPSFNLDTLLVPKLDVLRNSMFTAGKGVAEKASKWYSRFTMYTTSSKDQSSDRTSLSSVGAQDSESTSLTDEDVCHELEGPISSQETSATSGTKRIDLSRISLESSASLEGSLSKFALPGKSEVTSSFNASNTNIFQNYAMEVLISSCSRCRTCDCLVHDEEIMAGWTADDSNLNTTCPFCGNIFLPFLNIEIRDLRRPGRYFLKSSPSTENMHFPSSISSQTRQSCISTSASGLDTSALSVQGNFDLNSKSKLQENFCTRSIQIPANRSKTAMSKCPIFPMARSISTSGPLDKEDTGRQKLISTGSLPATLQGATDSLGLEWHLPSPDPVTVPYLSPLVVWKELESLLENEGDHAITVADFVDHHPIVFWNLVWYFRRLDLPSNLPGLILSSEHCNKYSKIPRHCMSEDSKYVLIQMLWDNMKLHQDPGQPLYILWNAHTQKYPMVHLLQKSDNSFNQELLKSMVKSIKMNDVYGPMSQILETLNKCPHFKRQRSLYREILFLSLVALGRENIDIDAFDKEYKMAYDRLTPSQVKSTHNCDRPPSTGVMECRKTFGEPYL
# Chain of UniProt Q8TB03 (Q8TB03 whole entry, looked up): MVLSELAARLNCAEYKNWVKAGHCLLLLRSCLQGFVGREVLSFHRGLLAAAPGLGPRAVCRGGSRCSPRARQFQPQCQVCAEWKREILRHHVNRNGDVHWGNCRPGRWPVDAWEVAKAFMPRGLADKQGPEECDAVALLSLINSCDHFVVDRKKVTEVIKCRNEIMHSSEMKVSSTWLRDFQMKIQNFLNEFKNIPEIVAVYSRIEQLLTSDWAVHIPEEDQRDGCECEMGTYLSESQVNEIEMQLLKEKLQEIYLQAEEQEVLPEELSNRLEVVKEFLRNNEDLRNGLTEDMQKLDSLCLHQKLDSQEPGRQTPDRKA
# Chain of UniProt Q9NPI6 (Q9NPI6 whole entry, looked up): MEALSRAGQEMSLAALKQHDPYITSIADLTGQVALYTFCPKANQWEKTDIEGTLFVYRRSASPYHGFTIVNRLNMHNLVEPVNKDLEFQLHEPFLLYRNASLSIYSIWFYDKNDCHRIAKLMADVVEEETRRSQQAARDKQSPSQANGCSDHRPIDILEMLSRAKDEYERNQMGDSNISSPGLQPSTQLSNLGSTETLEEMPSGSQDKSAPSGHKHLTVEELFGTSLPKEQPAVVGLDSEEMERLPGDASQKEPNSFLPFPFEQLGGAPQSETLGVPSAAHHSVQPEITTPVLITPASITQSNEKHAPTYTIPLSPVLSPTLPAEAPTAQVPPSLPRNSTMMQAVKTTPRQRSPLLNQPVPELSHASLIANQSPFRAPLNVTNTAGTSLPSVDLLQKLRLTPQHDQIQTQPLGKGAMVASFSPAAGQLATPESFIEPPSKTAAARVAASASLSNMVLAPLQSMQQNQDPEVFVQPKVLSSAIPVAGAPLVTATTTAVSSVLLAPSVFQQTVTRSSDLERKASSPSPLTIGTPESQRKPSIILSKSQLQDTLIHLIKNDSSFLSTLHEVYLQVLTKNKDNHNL
# Chain of UniProt Q5RI15 (Q5RI15 whole entry, looked up): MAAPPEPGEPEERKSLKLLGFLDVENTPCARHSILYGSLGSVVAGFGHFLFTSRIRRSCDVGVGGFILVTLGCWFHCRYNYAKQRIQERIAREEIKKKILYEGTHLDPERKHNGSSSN
Target,log2 fold change (erlotinib),log2 fold change [1],log2 fold change [2],log2 fold change [3],log2 fold change [4],log2 fold change [5],log2 fold change [6],log2 fold change [7],log2 fold change [8],log2 fold change (IRAK-1-4 Inhibitor I),log2 fold change (ibrutinib),log2 fold change [9],log2 fold change (ralimetinib),log2 fold change [10],log2 fold change [11],log2 fold change [12],log2 fold change [13],log2 fold change [14],log2 fold change [15],log2 fold change [16]
DCP1A (UniProt Q9NPI6),0.038,0.025,0.03,0.004,-0.03,0.014,-0.033,0.013,0.012,-0.045,0,-0.016,0.004,-0.042,0.025,0.013,-0.02,0.046,0.011,0
CNOT4 isoform 6 (UniProt O95628),-0.025,-0.016,0.005,0.017,0.009,-0.035,0.043,-0.032,-0.013,0.041,-0.004,0.021,0.033,-0.007,-0.003,0.049,0.037,-0.281 (active),-0.026,0.012
DDB2 (UniProt Q92466),-0.007,-0.028,0.07,0.052,0.064,-0.024,0,-0.075,-0.041,0.026,0.075,-0.016,0.009,-0.033,-0.007,0.091,-0.003,0.009,0,0.01
DNAH10 (UniProt Q8IVF4),0.003,0.047,-0.059,-0.053,-0.026,0.026,-0.043,0.012,0.036,0.054,0.038,-0.017,-0.123,-0.112,-0.015,-0.04,-0.069,0.137,-0.014,-0.051
DLD (UniProt P09622),0.014,0,0.022,-0.01,0.025,0.004,0.007,0.008,0.006,0.026,0.003,0.003,-0.006,-0.016,-0.013,-0.03,-0.006,0.049,-0.007,0.004
CUEDC2 (UniProt Q9H467),-0.011,0.044,0.032,0.035,-0.02,0,-0.039,0.029,-0.106,0.013,0.056,0.044,0.001,-0.032,0.026,-0.027,-0.014,0.052,0.018,-0.082
DMXL1 (UniProt Q9Y485),0.006,0.016,-0.015,-0.017,-0.024,-0.008,-0.026,-0.013,-0.001,0.016,-0.02,-0.025,0.021,-0.012,0.016,-0.001,-0.024,0,0.064,-0.026
DCUN1D4 isoform 3 (UniProt Q92564),-0.025,-0.118,0.068,-0.127,-0.063,-0.026,-0.053,-0.09,-0.113,0.005,0.064,0.078,-0.033,-0.057,0.018,-0.009,-0.078,-0.027,0.029,-0.059
CXorf38 (UniProt Q8TB03),0.068,0.067,-0.003,0.01,0.042,0.013,0.012,-0.058,-0.031,0.026,0.054,0.015,-0.008,-0.007,0.062,-0.095,0.016,-0.002,-0.015,0.025
DDA1 (UniProt Q9BW61),-0.004,-0.001,0.036,-0.03,0.008,-0.093,0.016,-0.017,-0.01,0.012,0.108,-0.003,0,0.019,-0.072,0.028,0.022,0.01,0.018,-0.017
DENND4A isoform 2 (UniProt Q7Z401),0.023,-0.021,-0.015,0.007,-0.045,0.002,-0.041,0.002,0.012,0.017,0,-0.089,0.018,-0.028,0.017,0.006,0.026,0.029,0.023,-0.009
DNM2 (UniProt P50570),0.045,-0.009,0.049,0.013,0.029,0.003,-0.049,-0.022,-0.008,0,0.014,0,0.013,0.013,0.018,0.011,0.024,-0.016,0.006,0.004
DERA (UniProt Q9Y315),-0.008,0.008,0.028,0.014,0.015,0.001,0.019,0.013,0.023,0.002,-0.011,0.008,0.008,-0.032,0.013,-0.01,-0.037,0.033,-0.008,-0.017
CXXC1 isoform 2 (UniProt Q9P0U4),0.02,-0.031,-0.051,0.029,-0.085,-0.036,-0.088,0.082,0.04,0.059,-0.034,-0.078,0.013,-0.089,-0.005,-0.01,0.082,0.004,0.061,-0.155
COX20 isoform 2 (UniProt Q5RI15),0.022,0.004,-0.018,-0.001,-0.129,0.016,-0.036,-0.09,0.034,0.048,0.28,0.017,0.084,0.032,-0.003,-0.007,-0.04,0.003,0.001,-0.023
DHCR7 (UniProt Q9UBM7),-0.051,0.081,-0.153,-0.016,0.033,-0.024,-0.019,-0.058,0.075,0.007,-0.026,0.016,0.071,-0.042,-0.018,0.01,-0.007,-0.017,-0.011,-0.002
